Source: PubChem (National Center for Advancing Translational Sciences (NCATS))
Pin1 inh – human Pin1 inhibition. Pin1 FP peptide displacement, HiFluor488, 10 min. Potency, µM (series often up to 115 µM), for inactives: at the top dose activity, negative = inhibition, usual class: inhibitors. 390,000 compounds, 0.009% hits; active = well fitted inhibition curve with a large enough effect in the polarisation, with a control signal flat, not every such curve was filed as active; inconclusive = small, poorly fitted or top-dose-only effect, or effect the other way, or a change in a side signal; inactive = no such curve, though single readings can be large or run the other way; the % refers to the polarisation; also: potency is read from the fitted curve at half-maximal effect; % is scaled to controls: 0 for no effect and ±100 for the full control effect
Target sequence (Q13526 whole entry, looked up): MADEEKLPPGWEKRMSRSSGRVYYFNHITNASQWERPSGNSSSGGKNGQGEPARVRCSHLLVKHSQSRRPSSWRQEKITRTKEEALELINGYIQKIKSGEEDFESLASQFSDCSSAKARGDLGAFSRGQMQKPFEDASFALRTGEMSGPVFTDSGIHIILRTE
FEN1 inh – human FEN1 inhibition; P39748; Recombinant FEN1 flap cleavage, fluorescence, 15 min; Potency, µM (top dose mostly 114 µM), without a hit: at the highest dose activity change, negative = inhibition, hits mostly inhibitors; 390,000 compounds, 0.35% hits; also: potency is read from the fitted curve at half-maximal effect; % is scaled to controls: 0 for no effect and ±100 for the full control effect; nearly all actives have a fitted effect of over 65% in size
Target sequence (P39748 whole entry, looked up): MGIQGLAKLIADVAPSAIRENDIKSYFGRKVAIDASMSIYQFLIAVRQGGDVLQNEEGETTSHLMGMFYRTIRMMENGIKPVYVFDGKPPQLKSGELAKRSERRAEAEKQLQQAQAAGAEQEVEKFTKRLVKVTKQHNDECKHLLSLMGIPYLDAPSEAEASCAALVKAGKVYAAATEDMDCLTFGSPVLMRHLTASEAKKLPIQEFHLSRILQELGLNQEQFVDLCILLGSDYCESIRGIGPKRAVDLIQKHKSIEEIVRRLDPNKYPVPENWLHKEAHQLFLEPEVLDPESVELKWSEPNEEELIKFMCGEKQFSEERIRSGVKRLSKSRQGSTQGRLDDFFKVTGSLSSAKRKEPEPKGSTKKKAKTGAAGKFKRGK
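Quantitative HTS format: each compound was titrated, incubated with 10 nM nuclease for 15 min at room temperature, then challenged with flap substrate at 50 nM final. Signal change over 15 min gave concentration–effect curves.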
GRP78 ERSR act – ER stress response induction in glioma; U87-MG GRP78 promoter luciferase reporter, 16 h; Potency, µM, inactives show top-dose activation, usual class: activators; 420,000 compounds, 0.02% hits; AID 602332; also: potency is read from the fitted curve at half-maximal effect; series mostly up to about 76 µM; % of control where 0% means no effect; nearly all actives have a fitted effect of over 35% in size
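Stably transfected U87-MG human glioma cells carrying a GRP78-based luminescent sensor were seeded at 1000 cells/well, pin-dosed with compounds and incubated 16 h. Luciferase reagent was then added, and end-point luminescence was read after 10 min at room temperature.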
PGK inhibitor – inhibitors of T. brucei phosphoglycerate kinase | 380,000 compounds, 0.043% hits | P07378 | PGK/GAPDH coupled, Kinase-Glo luminescence, 60 min | Potency, µM (top dose mostly 57.5 µM), without a hit: top-dose activity change, negative = inhibition, actives largely listed as inhibitors; also: potency is read from the fitted curve at half-maximal effect; % is scaled to controls: 0 for no effect and ±100 for the full control effect; nearly all actives have a fitted effect of over 60% in size
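Luminescent ATP detection (Kinase-Glo Plus) follows a 60-minute room-temperature incubation, with wells lacking PGK as controls. Buffer: 100 mM TEA (pH 7.6), 5 mM MgCl2, 0.01% Tween-20. Coupling enzyme GAPDH (100 nM final) supplies unstable 1,3-BPG in-well.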
PI5P4Ka inh – blocks human PI5P4K alpha kinase activity | PI5P4Kalpha enzyme, ADP-Glo luminescence, 60 min; hits give low values | max response, % | 330,000 compounds, 1.2% hits; active = max response of -50% or lower; inconclusive = between -30% and -50%; inactive = -30% or higher; also: value at the top dose of about 77 µM; % is scaled to controls: 0 for no effect and ±100 for the full control effect
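PI5P4Kalpha ADP-Glo assay; 5 microM ATP final; 60 min RT reaction; HEPES pH 7.4/EGTA/CHAPS, 5% DMSO; controls lacking substrate or enzyme; luminescent end-point.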
WRN inhibitor – inhibitors of human WRN helicase; 360,000 compounds, 0.46% hits; AID 651768; Q14191; Potency, µM (series often up to 114 µM), for inactives: top-dose activity change, negative = inhibition, hits mostly inhibitors; WRN helicase unwinding, fluorescent forked duplex, kinetic; also: potency is read from the fitted curve at half-maximal effect; % is scaled to controls: 0 for no effect and ±100 for the full control effect; nearly all actives have a fitted effect of over 55% in size
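Kinetic fluorescence helicase assay: unwinding of a quenched forked DNA duplex (100 nM final) with 2 mM ATP final raises red fluorescence (525/598 nm). Compounds sat 15 min at room temperature with 20 nM WRN beforehand.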
Numbers without * were called inactive; [ ] = remark or other dose. Most compounds without a hit are left out; they make up all but 1.3% or so of the library. Unless noted, calls follow the shape of the dose curve; as a rule, active = well fitted curve in the direction sought with a large enough effect; inconclusive = small, poorly fitted or top-dose-only effect, or another doubt; inactive = no such curve, though single readings can be large; an effect the other way counts as inactive or inconclusive.

Cc1cccc(Nc2nnc(SC/C(O)=C(\C#N)c3nc4ccccc4[nH]3)s2)c1C was read as Pin1 inh inconclusive, FEN1 inh -9%, GRP78 ERSR act 0%, PGK inhibitor -8%, PI5P4Ka inh -59* and WRN inhibitor -31%.
Screening O=C1[C@H]2CCC=C[C@H]2[C@H](c2cccc(Br)c2)N1Cc1ccccc1 returned Pin1 inh 2%, FEN1 inh inconclusive, GRP78 ERSR act -5%, PGK inhibitor -9%, PI5P4Ka inh -53* and WRN inhibitor -7%.
For CCc1ccccc1NC(=O)CSc1ccsc1[N+](=O)[O-] the results were Pin1 inh 2%, FEN1 inh -10%, GRP78 ERSR act -4%, PGK inhibitor inconclusive, PI5P4Ka inh -57* and WRN inhibitor inconclusive.
Screening CCS(=O)(=O)Nc1cc(C(=O)N2CCC[C@H]2CO)c2c(c1)nc(-c1ccccc1)n2C returned GRP78 ERSR act -2%.
For O=C1/C(=C\c2cccc([N+](=O)[O-])c2O)SC(=S)N1Cc1ccccc1 the results were FEN1 inh inconclusive, GRP78 ERSR act -3%, PGK inhibitor inconclusive, PI5P4Ka inh -90* and WRN inhibitor inconclusive.
For Cc1c(C(=O)O)c(O)cc2c1C(=O)c1c(O)c([C@H]3O[C@H](CO)[C@@H](O)[C@H](O)[C@H]3O)c(O)c(O)c1C2=O the results were FEN1 inh 50µM* and GRP78 ERSR act -7%.
Screening O=C(c1cc2c(s1)CCCC2)N1CCN(Cc2ccc3c(c2)OCO3)CC1 returned Pin1 inh -6%, FEN1 inh -1%, GRP78 ERSR act -5%, PGK inhibitor inactive, PI5P4Ka inh 2 and WRN inhibitor -12%.
Clc1ccc2c(N/N=C/c3ccc(Br)cc3)ccnc2c1 was read as Pin1 inh 11%, FEN1 inh -16%, GRP78 ERSR act -11%, PGK inhibitor -3%, PI5P4Ka inh -73* and WRN inhibitor -3%.
For CC(C)(C)N1C(=O)c2ccc(C(=O)O)cc2C1=O the results were Pin1 inh 6%, FEN1 inh -10%, GRP78 ERSR act 2%, PGK inhibitor 1%, PI5P4Ka inh inconclusive and WRN inhibitor 2%.
`COc1cc(F)c(S(=O)(=O)N2CCN(S(=O)(=O)c3cccc(NC(C)=O)c3)CC2)c(F)c1` gave Pin1 inh 5%.
`COc1cc(C(=O)Nc2ccc(S(=O)(=O)Nc3nccc(C)n3)cc2)cc(OC)c1OC` gave Pin1 inh -7%, FEN1 inh 0%, GRP78 ERSR act 32µM*, PGK inhibitor -8%, PI5P4Ka inh -5 and WRN inhibitor 1%.
For NS(=O)(=O)c1ccc(CCNC(=O)CSc2ccc([N+](=O)[O-])cc2)cc1 the results were Pin1 inh -8%, FEN1 inh 16%, GRP78 ERSR act -1%, PGK inhibitor 6%, PI5P4Ka inh -2 and WRN inhibitor 2%.
COc1cccc(C2(CC(=O)N3CCN(c4ccccn4)CC3)CC(=O)N(C3CCCC3)C2=O)c1 (stereo not given) was read as GRP78 ERSR act -2%.
COc1ccc(NS(=O)(=O)c2ccc(O)c(NC(=O)c3cc4c(C)nn(-c5ccc(F)cc5)c4s3)c2)cc1 was read as Pin1 inh inconclusive, FEN1 inh 56µM*, GRP78 ERSR act -12%, PGK inhibitor -17%, PI5P4Ka inh -25 and WRN inhibitor inconclusive.
Screening Cc1nn(-c2ccccc2)c(Cl)c1/C=N/Nc1ccc(S(=O)(=O)Nc2ccccc2C(=O)O)cc1[N+](=O)[O-] returned FEN1 inh inconclusive, GRP78 ERSR act 11%, PGK inhibitor inconclusive and WRN inhibitor inconclusive.
Screening C=CCN(C(=O)Cc1cccs1)c1nc(-c2ccc(S(C)(=O)=O)cc2)cs1 returned Pin1 inh 15%, FEN1 inh -4%, GRP78 ERSR act -2%, PGK inhibitor inactive, PI5P4Ka inh -63* and WRN inhibitor 0%[11.6 µM].
For COc1c(OC(C)=O)ccc(/C=N\NC(=O)c2ccc(Br)cc2)c1[N+](=O)[O-] the results were Pin1 inh -2%, FEN1 inh inconclusive, GRP78 ERSR act 8%, PGK inhibitor inactive, PI5P4Ka inh -69* and WRN inhibitor -29%.
`CC(=O)NC(c1ccccc1)c1cc(Cl)c2cccnc2c1O` (stereo not given) gave Pin1 inh 36%, FEN1 inh inconclusive, GRP78 ERSR act -5%, PGK inhibitor inactive, PI5P4Ka inh -2 and WRN inhibitor 12%.
